Measured values: PubChem BioAssay AID1159580 (chemical genetic matrix, 2015)
Out of some 5,500 compounds screened, about 2,000 (36%) were called active. Roughly 18% stayed inconclusive and do not appear here. Rule as the data show it: active = normalized growth mostly below about 0.91 (no sharp cut-off); inconclusive = no clear call, values can overlap the other calls; inactive = mostly above about 0.92. The list shows a part of the results.

Assay: chemical genetic growth profiling, strain panel (AID 1159580);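 also: tested at 20 µM; growth read once vehicle control cultures reached saturation at 30 °C; 1 = growth at the plate median or of vehicle wells; lower values mean less growth of the strain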
Settings: S. cerevisiae deletion strains, growth OD

Measured: normalized growth

O=C(O)C1=C(CSc2nnnn2CS(=O)(=O)O)CS[C@@H]2C(NC(=O)[C@H](O)c3ccccc3)C(=O)N12 (stereo not given in full)
inactive: locus YAL021C, strain ccr4, active compounds read low 0.955 | locus YAL026C, strain drs2, active compounds read low 0.965 | locus YAL030W, strain snc1, active compounds read low 0.993 | locus YBL061C, strain skt5, active compounds read low 0.989 | locus YBR009C, strain hhf1, active compounds read low 0.993 | locus YBR023C, strain chs3, active compounds read low 0.988 | locus YBR171W, strain sec66, active compounds read low 0.978 | locus YBR231C, strain swc5, active compounds read low 0.987 | locus YBR279W, strain paf1, active compounds read low 0.99 | locus YCL011C, strain gbp2, active compounds read low 0.963 | locus YCL016C, strain dcc1, active compounds read low 0.987 | locus YCL061C, strain MRC1, active compounds read low 0.971 | locus YCL069W, strain vba3, active compounds read low 0.978 | locus YCR088W, strain abp1, active compounds read low 0.968 | locus YDL005C, strain med2, active compounds read low 0.98 | locus YDL040C, strain nat1, active compounds read low 0.989 | locus YDR001C, strain nth1, active compounds read low 0.978 | locus YDR069C, strain doa4, active compounds read low 0.982 | locus YDR137W, strain rgp1, active compounds read low 0.928 | locus YDR159W, strain sac3, active compounds read low 0.966 | locus YDR195W, strain ref2 0.971 | locus YDR297W, strain sur2, active compounds read low 0.985 | locus YDR334W, strain swr1, active compounds read low 0.95 | locus YDR335W, strain msn5, active compounds read low 0.963 | locus YDR392W, strain spt3, active compounds read low 0.956 | locus YEL003W, strain gim4, active compounds read low 0.969 | locus YEL037C, strain rad23, active compounds read low 0.963 | locus YEL061C, strain CIN8 (second series), active compounds read low 0.972 | locus YER015W, strain faa2, active compounds read low 0.986 | locus YER016W, strain bim1, active compounds read low 0.978 | locus YER111C, strain swi4, active compounds read low 0.981 | locus YER155C, strain BEM2 (second series), active compounds read low 0.989 | locus YFR010W, strain ubp6, active compounds read low 0.964 | locus YGL167C, strain pmr1, active compounds read low 0.987 | locus YGL173C, strain kem1, active compounds read low 0.983 | locus YGL227W, strain vid30, active compounds read low 0.994 | locus YGL240W, strain doc1, active compounds read low 1.01 | locus YGL253W, strain hxk2, active compounds read low 0.991 | locus YHR013C, strain ard1, active compounds read low 0.963 | locus YHR027C, strain rpn1, active compounds read low 0.975 | locus YHR030C, strain SLT2, active compounds read low 1 | locus YHR079C, strain IRE1, active compounds read low 1.03 | locus YHR142W, strain chs7, active compounds read low 0.948 | locus YJL092W, strain hpr5, active compounds read low 0.97 | locus YJL095W, strain BCK1 (second series), active compounds read low 0.994 | locus YJL095W, strain BCK1, active compounds read low 1.01 | locus YJL115W, strain asf1, active compounds read low 0.968 | locus YJL129C, strain trk1, active compounds read low 0.961 | locus YJL154C, strain vps35, active compounds read low 0.989 | locus YJL164C, strain tpk1, active compounds read low 0.982 | locus YJL166W, strain qcr8, active compounds read low 0.99 | locus YJL187C, strain SWE1, active compounds read low 0.991 | locus YJR066W, strain TOR1, active compounds read low 0.945 | locus YKL160W, strain elf1, active compounds read low 0.974 | locus YKR026C, strain gcn3, active compounds read low 0.972 | locus YKR091W, strain srl3, active compounds read low 0.989 | locus YLL001W, strain dnm1, active compounds read low 0.965 | locus YLL026W, active compounds read low 0.991 | locus YLL041C, strain sdh2, active compounds read low 0.982 | locus YLR027C, strain aat2, active compounds read low 0.984 | locus YLR113W, strain HOG1, active compounds read low 1.04 | locus YLR221C, strain rsa3, active compounds read low 0.975 | locus YLR258W, strain gsy2, active compounds read low 0.995 | locus YLR262C, strain YPT6 (second series), active compounds read low 0.98 | locus YLR320W, strain mms22, active compounds read low 0.995 | locus YLR342W, strain FKS1, active compounds read low 0.982 | locus YLR357W, strain rsc2, active compounds read low 1 | locus YLR370C, strain arc18, active compounds read low 0.971 | locus YLR384C, strain iki3, active compounds read low 0.987 | locus YML120C, strain ndi1, active compounds read low 0.958 | locus YMR058W, strain fet3, active compounds read low 0.97 | locus YMR125W, strain sto1, active compounds read low 0.993 | locus YMR129W, active compounds read low 0.975 | locus YMR205C, strain PFK2, active compounds read low 1.01 | locus YMR231W, strain pep5, active compounds read low 0.984 | locus YNL071W, strain lat1, active compounds read low 0.992 | locus YNL183C, strain NPR1, active compounds read low 0.952 | locus YNL209W, strain ssb2, active compounds read low 0.982 | locus YNL248C, strain rpa49, active compounds read low 0.947 | locus YNL322C, strain KRE1 (second series), active compounds read low 0.977 | locus YNR049C, strain mso1, active compounds read low 0.983 | locus YOR001W, strain rrp6, active compounds read low 0.942 | locus YOR070C, strain gyp1, active compounds read low 0.993 | locus YOR080W, strain dia2, active compounds read low 0.981 | locus YOR083W, strain WHI5, active compounds read low 0.972 | locus YOR106W, strain vam3, active compounds read low 0.971 | locus YOR231W, strain MKK1, active compounds read low 1.01 | locus YOR265W, strain rbl2, active compounds read low 0.991 | locus YOR270C, strain vph1, active compounds read low 0.964 | locus YOR290C, strain snf2, active compounds read low 0.979 | locus YPL051W, strain arl3, active compounds read low 0.998 | locus YPL078C, strain atp4, active compounds read low 0.966 | locus YPL106C, strain sse1, active compounds read low 0.961 | locus YPL240C, strain hsp82, active compounds read low 0.971 | locus YPL256C, strain CLN2, active compounds read low 1.04
